# Reference: the supplement of paper PMC12632987
# Biological target: UCHL1, P09936
# Experiment: median log2 fold change of GCK-ALFA target abundance (FLAG IP / Myc IP barcode read proportion) (log2 ratio); each designed protein is fused to an ALFA-tag nanobody in HEK293 cells to bring the named protein to FLAG-tagged glucokinase (GCK); Myc marks an untargeted standard; higher = target protein stabilised (more abundant)
# Conditions: target protein: 3xFLAG-MCP-GCK-ALFA reporter; HEK293 landing pad (RPLP)
# Outline: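 Binders fused to an ALFA nanobody were recombined as a library into HEK293 landing-pad cells, which were induced with 2 μg mL^−1 doxycycline and then transfected to express a FLAG-tagged target and a Myc-tagged standard. After 48 h, circular RNA barcodes recovered by anti-FLAG and anti-Myc immunoprecipitation of lysates were reverse transcribed, amplified and sequenced. Each binder's target abundance is the median log2 ratio of FLAG to Myc barcode read proportions, from barcodes present at ≥10^−7 in both replicates, binders carrying ≥3 barcodes per replicate, a 10^−6 pseudocount and pooled replicates.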
# UCHL1, P09936, sequence (P09936 whole entry, looked up, the tested form may be a part): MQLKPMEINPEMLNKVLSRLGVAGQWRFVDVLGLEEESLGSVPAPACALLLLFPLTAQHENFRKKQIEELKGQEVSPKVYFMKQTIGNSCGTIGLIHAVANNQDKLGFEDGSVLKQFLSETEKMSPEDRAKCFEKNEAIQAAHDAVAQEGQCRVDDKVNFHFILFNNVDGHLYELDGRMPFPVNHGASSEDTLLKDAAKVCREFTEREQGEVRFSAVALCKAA
row,Binder,median log2 fold change
1,uchl1_2_7527 (protein) KSKFVGVKVTLTAYNEETGKTYVSTRTLILSESGIENLSKEILDLVERFKQVNGDNIEVDIKAVSTDEEALEKAKKELEKAKKELEAKGVKVNITYELVK,-0.63
2,uchl1_2_7529 (protein) KTQFVGALVTMTATDPKTGKTYRARRILIGTADGIPAMMEEIEELALEFQKQTGVPVTVNVTVHVSKEEVAEEVKKKLEELKKRLAEKGITFTYEVIVHK,-0.784
3,uchl1_199_7518 (protein) MSREEDIARYMAGPFLFSNGSPEVVRARAYRLTVRLIRTRKDLSREELTAILVRFVEILAANRDPETVRAATEGIVEAVLEELGDEESAARIRAAAEALL,-0.219
4,uchl1_199_7506 (protein) SSKTEDIARNMAGRLLRYIRTPEVLAARARRLTRLLIERQTDLSVEEITETLLKLVELVHKERTPEETRAVTDAIVEAVLELLGDEEAARRIREHAEELL,0.171
5,uchl1_2_7534 (protein) KTVFVGVKVTVTVTDPATGKTTTTTRTFIGTADSVDALADAVTDYILRVKADSKADVAAAVTVYSTDKAVVDRAVAALNARVPELAAAGVTVTVTGTVVK,0.287
6,uchl1_2_7525 (protein) KTVFVGALLTLTSVDEETGEVYRYRRTLIGTASAIEALAREVEELVLNFRDDVGLPVDAEVHLVASDEETLRRAREAFEKMAERLAEEGITVTITSEVAR,0.0632
7,uchl1_2_7533 (protein) KTVFVGVRVTITSRNPETGEVRRAVRTFIFTESSLEALTEEIRELALAFKADHGGATTVRIEAVATREEVAERLRELLERLAEELAAEGIEVEIEVTVVK,-0.457
8,uchl1_2_7536 (protein) KTKFVGARVEIEAVDPETGKRYRSRRTLIGTASAIEAMAEEVRRLVLAFKEDVKAPVTVRVTVYASDEETAAKARAAFERMAAELAAEGITVEVEVVLVK,-0.837
9,uchl1_2_7526 (protein) KTKFVGVLVTLTSYNEETGKTYVSRRTLILSESGIEKLSEEILELVDRFKQVNGDNIKVKIHVVSTDEEALEKAKEKVEEAKEELEKRGVEVEVEYELVK,-0.696
10,uchl1_2_7520 (protein) KARFVGVLVDMTSTDPETGKTYRSRRNYIGTESAIPAMMAEVKEDVLNFQKNVGLPVKVDLHIVADTQEALDAAKAEAEKMAAELAKEGATVTISGEVAE,-1.27
11,uchl1_179_7503 (protein) AMKKVRIRATITFPKSTTMEQALAVAKEIAAALKELGVTGVSRIVVSRYNPENDPAHPDHMVITIGLVVPEEKAEAVIEAIKEIAAKAGAEVEIETEEVA,-0.0524
12,uchl1_2_7519 (protein) KTVIVGVLVDMRAYDPETGREYRARHTLIGTETAIEAMVEEIRERILAFRDDVGVPVEVDLHIVSSREEVARRLEALLKEMAAELAPEGVTVRISVTVTK,-0.204
13,uchl1_199_7508 (protein) SSKTEDIARNMAGRLLRYIRSPEVLAARARRLTERLIREQTHLSVEEITETFLLLVDYVHANRSPEQTRAVTDAIVEAVERELGDEEAAKRIREHTESLL,0.0747
14,uchl1_179_7504 (protein) ARRLVRIRATIVFPRSTTREEALAVARRIHAALKELGVTGLINLRVSRYNPENNPEHPDRMVIRLGLVVPEELADAVEAAIRALAAEAGAEIEIEREAIA,0.192
15,uchl1_2_7521 (protein) KAEFVGVLVDMTSTDPETGKTYRYRRNYIGTASAIPAMMAEVERDVLNFQENVGLPVDVALHIVASTEAALEAARAEAKKMAARLAAKGAKVTITGEVAK,-1.03
16,uchl1_2_7524 (protein) KTVFVGALVTLEAEDKETGKVYRYRRNLIGTESAIEALAKEVKELVLNFKEAVGLPVKATVHIVASREEVLKKAVEEFEKMAKELAKEGIEVEITSELTK,-0.455

row,Binder,median log2 fold change
1,uchl1_2_7530 (protein) KAEFVGALLTLTARDAETGETFRSRRTLIGTADAIEALMAEIEELALRFQADVGVPVTADIHVVVSNEETAERVREALARMAERLAAEGITVNVTVTVVR,-0.378
2,uchl1_199_7510 (protein) SSRTESIARNMAGRLLRYIMDPETARERARRLARRLITRRPGLSVEELTETFQLLVEYVAAERDPAVTRAVTDALVEAVREELGDEAAAAAVRARAEELL,-0.193
3,uchl1_2_7537 (protein) KTRFVGVKVDIEARNEETGEVFRARRTLIGTADSIPAMAEEVERLVLEFQRRTGVPVRVEVHVYASDEETARLAREEFEKMAERLRKEGIEVRVEVTVVE,-0.302
4,uchl1_2_7531 (protein) KKKTQFVGVLVTVRATRDGRELVARRTFIATESSIDALMAEVERYVRDFVAAAGTPARVAIRAVVSTEETGARVAAALAALAERLAPLAEEIEVTVEVRR,-0.524
5,uchl1_199_7511 (protein) MTKEEDIARNMAGRLLRYELDPEKVRERARRLATLLVERLSHLSVEEITETFLILVELVAKENNPEVLRAVTEAIVEVVRERLGDEEAARRIRERAEELA,-0.27
6,uchl1_2_7535 (protein) KTKFVGVLVTLTATDAETGEVKTSRRTFIGTEDSVEALADEVKDYILDYKKDSGKAVKADIKIYSTDEEVVKKLEALLKEKEPELKAAGIEVNITGEVVK,-0.112
7,uchl1_199_7507 (protein) SSLTEDIARNMAGRLLRYIRTPEVLAARAAELTARLIREQTHLSVEELTEIFLLLVDYVHAERTPEETRAATDAIVAEVERLLGDAAAAARIRAHAAALL,0.269
8,uchl1_199_7509 (protein) SSKTRSIAINMAGRLLRYIMDPETARERALRLARELITRRPGLSVEEITETFELLVRLVAAERDPETVRAVTDAIVEAILELLGDEEAAARVRATAEALV,-0.0199
9,uchl1_199_7517 (protein) MSREDDIARYMAGPFLLSNGSPEVVRARARERTRRLIRTRKDLSPEELTEIMVRFVEILAAHRDPETVRAATEGIVEAILEELGDEEAARRVRARAEELL,0.00596
10,uchl1_199_7515 (protein) MTRAESIAAQLGGRLLSGIYSPEVLAARAAALWADVLRRLSDLPDEELLEAFRILLEALAAAVDEASARAAAEAIVAVLAEERGIGERARAIADEVLAAR,0.16
11,uchl1_199_7513 (protein) MTRAESIARQVGGRLLSGIGSPEVLAARAARLLRLVLERLPDLPDEELLEAVRLLLRAIAAERSPEAFDAVAAALTAVLQEERGIGERMAAIAAEVRAEA,-0.209
12,uchl1_199_7516 (protein) MTRAESIARMLGGRLLRGIRDPEKLAARAAELTRRMLERLANLPDETILETVRLLLEAIARERSLEDARAAGEAIVEVLAEERGIGEAARAVVDEVLAAA,-0.835
13,uchl1_199_7505 (protein) SSRTEDIARNMAGRLLRYIRSPEVLAERARRLTRELIERQTHLSVEEITETLKLLVTYIHAERSPEETRAATDAIVEAVRELLGDEAAAAAIRAHTEALL,0.192
14,uchl1_199_7514 (protein) MSRAESIARQVGGRLLSGVGSPEVLAARAARLLREVLARLPDLPDEELLAMVRILLEAIAKNRSPETFDAVAAALIAVLQEERGIGAAAAAIAAEVRAKA,-0.0877
15,uchl1_199_7512 (protein) MSRAESIARQVGGRLLSGIGSPEVLAAKAAALLRRVLARLPDLPDETLLEMVRILLEAIARERSPEAFAAVAAALIAVLDAERGIGAEVAAIAEEVRAAA,-0.679
16,uchl1_2_7532 (protein) ESVFVGVLVTITSRNEATGETKVARRTLIALESNIEALMEEVKELVLAFKEEHGGKTEVKIEVYATREEVAKRAREVAEKMKEELEAAGIDATVEVKLVK,-0.231
